{"source": "PubChem BioAssay (Tox21)", "note": "Records with an inconclusive call do not appear. A call without a number means that no potency is given here. Calls of active or inactive are those of the source. Calls follow the shape of the dose curve; as a rule, active = well fitted curve in the direction sought with a large enough effect in the repeat runs; inconclusive = weak or mixed curves; inactive = no such curve, though single readings can be large; an effect the other way counts as inactive or inconclusive.", "data": [{"assay": "qHTS RealTime-Glo MT Cell Viability Assay in HepG2 cells - 0 hour (AID 1224889); also: nearly all actives have a fitted effect of over 50% in size", "conditions": "RealTime-Glo luminescence; series mostly up to 76.8 µM", "method_in_brief": "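Cell number in HepG2 cultures estimated from NanoLuc luminescence generated by metabolic reduction of a prosubstrate by living cells. The homogeneous, nonlytic format allowed repeated reads at 0, 8, 16, 24, 32 and 40 h of compound exposure.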", "values": [{"molecule": "COc1cc(CNC(=O)CCCC/C=C/C(C)C)ccc1O", "Potency": "inactive"}, {"molecule": "CNc1ccccc1", "Potency": "inactive"}, {"molecule": "O=C1OC(=O)C2CC=CCC12", "note": "(stereo not drawn)", "Potency": "inactive"}, {"molecule": "CC1(C)C(=O)NC(=O)N1CO", "Potency": "inactive"}, {"molecule": "Nc1ccc(C(=O)Oc2ccccc2)c(O)c1", "Potency": "inactive"}, {"molecule": "COC(=O)/C=C/C(C)=C\\C=C\\C(C)=C\\C=C\\C=C(C)\\C=C\\C=C(C)\\C=C\\C(=O)O", "Potency": "inactive"}, {"molecule": "O=c1[nH]nc(-c2ccc([N+](=O)[O-])o2)o1", "Potency": "inactive"}, {"molecule": "C/C(=C(\\CCO)SS/C(CCO)=C(\\C)N(C=O)Cc1cnc(C)nc1N)N(C=O)Cc1cnc(C)nc1N", "Potency": "inactive"}, {"molecule": "CC(=O)Oc1cccc2c1C(=O)c1c(OC(C)=O)cc(C(=O)O)cc1C2=O", "Potency": "inactive"}, {"molecule": "CO[C@@H]1COCC[C@@H]1N[C@@H]1CC[C@@](C(=O)N2CCc3ncc(C(F)(F)F)cc3C2)(C(C)C)C1", "Potency": "inactive"}, {"molecule": "O=C(NC1CCN(CCc2c[nH]c3ccccc23)CC1)c1ccccc1", "Potency": "inactive"}, {"molecule": "N#CCCCC(C#N)CCC#N", "note": "(stereo not drawn)", "Potency": "inactive"}, {"molecule": "C(/C=C/C=C/Nc1ccccc1)=Nc1ccccc1", "Potency": "inactive"}, {"molecule": "CCC(C)C1N=C(C)C(C)S1", "note": "(stereo not drawn)", "Potency": "inactive"}, {"molecule": "Cc1cc(C)n(CO)n1", "Potency": "inactive"}, {"molecule": "CCOc1ccccc1O", "Potency": "inactive"}, {"molecule": "O=C1c2ccccc2C(=O)c2c1ccc(O)c2O", "Potency": "inactive"}, {"molecule": "CC(C)C/C=C(\\C=O)c1ccccc1", "Potency": "inactive"}, {"molecule": "CC(C)=CCC[C@H](C)CCO", "Potency": "inactive"}, {"molecule": "NC(=O)c1cc[n+](CC2=C(C(=O)[O-])N3C(=O)[C@@H](NC(=O)Cc4cccs4)[C@H]3SC2)cc1", "Potency": "inactive"}]}, {"assay": "A CellTox Green Cytotoxicity Assay to monitor cytotoxicity in HepG2 cells - 8 hour (AID 1224890); also: nearly all actives have a fitted effect of over 45% in size", "conditions": "CellTox Green fluorescence; series mostly up to 76.8 µM", "method_in_brief": "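Using 1536-well format, dye-containing HepG2 suspension was seeded, allowed 5 h at 37 C/5% CO2, dosed by pintool with compounds, positive and negative controls, and imaged for fluorescence across 40 h.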", "values": [{"molecule": "CCCC(=O)OCc1ccccc1", "Potency": "inactive"}, {"molecule": "CCCCCCCCC(=O)OCC(C)OC(=O)CCCCCCCC", "note": "(stereo not drawn)", "Potency": "inactive"}, {"molecule": "CC[C@H](NC(C)C)[C@H](O)c1ccc(O)c2[nH]c(=O)ccc12", "Potency": "inactive"}, {"molecule": "O=C(O)c1ccncc1", "Potency": "inactive"}, {"molecule": "CCCCCCCCOCCCN", "Potency": "inactive"}, {"molecule": "COc1cc(CNC(=O)CCCC/C=C/C(C)C)ccc1O", "Potency": "inactive"}, {"molecule": "C[C@H]1C[C@H]2[C@@H]3CCC4=CC(=O)C=C[C@]4(C)[C@@]3(F)[C@@H](O)C[C@]2(C)[C@@]1(O)C(=O)COP(=O)(O)O", "Potency": "inactive"}, {"molecule": "CC(C)(C)N", "Potency": "inactive"}, {"molecule": "CNc1ccccc1", "Potency": "inactive"}, {"molecule": "C=Cc1ccc(C=C)cc1", "Potency": "inactive"}, {"molecule": "C/C=C1\\[C@H]2C=C(C)C[C@]1(N)c1ccc(=O)[nH]c1C2", "Potency": "inactive"}, {"molecule": "O=C1OC(=O)C2CC=CCC12", "note": "(stereo not drawn)", "Potency": "inactive"}, {"molecule": "CC1(C)C(=O)NC(=O)N1CO", "Potency": "inactive"}, {"molecule": "Nc1ccc(C(=O)Oc2ccccc2)c(O)c1", "Potency": "inactive"}, {"molecule": "COC(=O)/C=C/C(C)=C\\C=C\\C(C)=C\\C=C\\C=C(C)\\C=C\\C=C(C)\\C=C\\C(=O)O", "Potency": "inactive"}, {"molecule": "O=c1[nH]nc(-c2ccc([N+](=O)[O-])o2)o1", "Potency": "inactive"}, {"molecule": "C/C(=C(\\CCO)SS/C(CCO)=C(\\C)N(C=O)Cc1cnc(C)nc1N)N(C=O)Cc1cnc(C)nc1N", "Potency": "inactive"}, {"molecule": "O=[N+]([O-])c1cccc(I)c1", "Potency": "inactive"}, {"molecule": "CC(=O)Nc1ccccc1O", "Potency": "inactive"}, {"molecule": "CC1(COc2ccc(CC3SC(=O)NC3=O)cc2)CCCCC1", "note": "(stereo not drawn)", "Potency": "inactive"}, {"molecule": "CC(=O)c1ccc(Cl)c(Cl)c1Cl", "Potency": "inactive"}, {"molecule": "CC(=O)Oc1cccc2c1C(=O)c1c(OC(C)=O)cc(C(=O)O)cc1C2=O", "Potency": "inactive"}, {"molecule": "CC1=C(C)C(=O)C(C(CCCCCC(=O)O)c2ccccc2)=C(C)C1=O", "note": "(stereo not drawn)", "Potency": "inactive"}, {"molecule": "CO[C@@H]1COCC[C@@H]1N[C@@H]1CC[C@@](C(=O)N2CCc3ncc(C(F)(F)F)cc3C2)(C(C)C)C1", "Potency": "inactive"}, {"molecule": "O=C(NC1CCN(CCc2c[nH]c3ccccc23)CC1)c1ccccc1", "Potency": "inactive"}, {"molecule": "N#CCCCC(C#N)CCC#N", "note": "(stereo not drawn)", "Potency": "inactive"}, {"molecule": "C(/C=C/C=C/Nc1ccccc1)=Nc1ccccc1", "Potency": "inactive"}, {"molecule": "CCC(C)C1N=C(C)C(C)S1", "note": "(stereo not drawn)", "Potency": "inactive"}, {"molecule": "Cc1cc(C)n(CO)n1", "Potency": "inactive"}, {"molecule": "CCOc1ccccc1O", "Potency": "inactive"}, {"molecule": "CCC1=C(C)CN(C(=O)NCCc2ccc(S(=O)(=O)NC(=O)NC3CCC(C)CC3)cc2)C1=O", "note": "(stereo not drawn)", "Potency": "inactive"}, {"molecule": "O=C1c2ccccc2C(=O)c2c1ccc(O)c2O", "Potency": "inactive"}, {"molecule": "CC(C)C/C=C(\\C=O)c1ccccc1", "Potency": "inactive"}, {"molecule": "Cc1ccc(NC=O)c(C)c1", "Potency": "inactive"}, {"molecule": "NC(=O)c1cc[n+](CC2=C(C(=O)[O-])N3C(=O)[C@@H](NC(=O)Cc4cccs4)[C@H]3SC2)cc1", "Potency": "inactive"}, {"molecule": "[O-][n+]1ccc(Cl)cc1", "Potency": "inactive"}, {"molecule": "COc1ccc(/C=C/S(=O)(=O)NC(=O)c2ccc(C)cc2Cl)cc1", "Potency": "inactive"}, {"molecule": "CCC(C(=O)O)c1ccc(N2Cc3ccccc3C2=O)cc1", "note": "(stereo not drawn)", "Potency": "inactive"}]}]}
